Assay outcomes as filed in PubChem.
MPTP inh: inhibitors of mitochondrial permeability transition pore; isolated mouse mitochondria, Ca2+ swelling absorbance, 30 min; inhibition, % at 10 µM; 360,000 compounds, 1.4% hits; AID 602449;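 active means inhibition of 50% or more, scaled per plate between neutral and stimulator controls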
CRFR2-BP antag: antagonists of CRF-binding protein/CRF-R2 receptor complex; HEK293 CRF-R2/CRF-BP, CRF-induced calcium fluorescence; inhibition, % at 11.8 µM; 350,000 compounds, 0.59% hits;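 active means inhibition of the ligand-induced calcium signal above about 50% at the single tested concentration, limit read from the data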
NR3A LBD binder: NR3A (human) ligand-binding domain modulation; NR3A LBD differential scanning fluorimetry, Tm shift; 0% = protein alone, 100% = glycine-bound protein; Tm shift relative to glycine control, % at 25 µM; 340,000 compounds, 2.5% hits; AID 1259313;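 active means melting temperature shift of at least 10% of the positive control shift, at one fixed dose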
CRFBP-R2 agonist: agonists of human CRF-binding protein/CRF-R2 receptor complex. HEK293 CRF-R2/CRF-BP, calcium dye fluorescence (FLIPR); percent of saturating CRF peptide response. activation, % at 13.2 µM. 350,000 compounds, 0.46% hits. AID 588473;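 active means activation of at least 50%, plus an integration ratio under a set limit after plate pattern correction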
TMEM16A inh: mouse TMEM16A channel inhibition, primary screen; 310,000 compounds, 1.2% hits; Q8BHY3; AID 588511; HEK293 TMEM16A/YFP iodide influx fluorescence, ionomycin; normalized B-score (activity score, 25-100; higher = stronger inhibition) at 10 µM;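 active means ratio plate-corrected score three or more library SD toward inhibition, starting fluorescence score within five deviations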;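 further: score derived from kinetic fluorescence span divided by baseline fluorescence per well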
ANO1 activ: activates or potentiates the mouse TMEM16A chloride channel | HEK293 TMEM16A/YFP-H148Q/I152L, iodide quench fluorescence; hits give low values | B-score at 10 µM | 340,000 compounds, 0.3% hits | AID 623877;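 active means fluorescence-ratio B-score plate-corrected deviation score at least 3 library SD below zero, with starting fluorescence score within 5 deviations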;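 further: channel opened by trigger with iodide after compound preincubation; score built on the fluorescence ratio of max minus min over baseline; more negative score means more quench and so TMEM16A activation or potentiation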
Hits are given with their value; . = inactive; / = no result given. Most compounds without a hit are left out; they make up all but 5.1% or so of the library.

SMILES	MPTP inh	CRFR2-BP antag	NR3A LBD binder	CRFBP-R2 agonist	TMEM16A inh	ANO1 activ
c1coc(CNC2CCCCC2)c1	.	.	.	.	.	.
COc1cccc(CN2CCN(c3cccc(C(F)(F)F)c3)CC2)c1OC	.	54	.	.	.	.
O=c1c2ccccc2nc(/C=C/c2c[nH]c3ccccc23)n1-c1ccc([N+](=O)[O-])cc1	.	.	25.9	.	.	.
CCCS(=O)(=O)N1CCCC(C(=O)NCCCN(CC)c2cccc(C)c2)C1 (stereo not drawn)	.	94	.	.	.	.
CCCn1c(C(C)Nc2nc(-c3ccc(Cl)c([N+](=O)[O-])c3)cs2)nc2ccccc21 (stereo not drawn)	.	.	.	.	.	.
Cc1noc(C)c1COC(=O)Cc1ccc(Cl)c(Cl)c1	.	62.5	.	.	.	.
O=C(NCC1OCCc2ccccc21)c1ccc(NC(=O)c2ccc(Cl)cc2Cl)cc1 (stereo not drawn)	.	.	18	.	.	.
CCCCc1ccc(NC=C2C(=O)OC3(CCCCC3)OC2=O)cc1	.	.	.	145	.	-19
COC(=O)c1cccc(NC(=O)c2ccc3c(c2)C(=O)N(Cc2cccnc2)C3=O)c1C	.	.	.	.	.	.
Cc1ccc(NC(=O)C(NC2CCCc3ccccc32)c2ccccc2)c([N+](=O)[O-])c1 (stereo not drawn)	.	.	.	.	.	-5.78
O=C(N/N=C/C1=C(N2CCOCC2)C(=C\c2ccccc2)/CC1)Nc1ccccc1	.	.	.	.	.	.
OCC[C@H]1C[C@H](O)[C@@H](O)[C@]2(CCCc3ccccc3O2)O1	.	.	.	.	.	.
COc1ccc(-c2cccc(NC(=O)c3ccco3)c2)nn1	.	.	43	.	.	.
C=C(C)CNC(=S)N=Nc1c(O)[nH]c2ccc([N+](=O)[O-])cc12	.	.	25	.	.	.
O=C(Nc1cccnc1)c1cnn2c(C(F)F)cc(C3CC3)nc12	.	.	.	.	.	.
CCCNC(=O)C1(C)CCCN(C(=O)c2ccc(C)c(F)c2)C1 (stereo not drawn)	.	/	/	/	/	/
Cc1sc2nc3n(c(=O)c2c1C)CCCS3	.	.	18	.	.	.
Cc1ccc2nc(C3CCN(CC(=O)Nc4ccc5c(c4)OCCO5)CC3)[nH]c2c1	.	.	.	.	.	.
COc1ccccc1CN1C(=NC(=O)CCC2CCCC2)SC2CS(=O)(=O)CC21 (stereo not drawn)	.	.	.	.	.	.
COc1ccc(CCNC(=O)c2cc(=O)n(C)c(=O)n2C)cc1OC	.	.	.	.	.	.
O=S(=O)(c1cccc(-c2nnc(SCc3ccc(Cl)cc3)o2)c1)N1CCCCC1	.	.	.	.	.	.
CN1/C(=C\C=C(C#N)C#N)C(C)(C)c2ccccc21	.	.	.	84.1	.	.
CCN(CC(=O)Nc1ccc(NC(C)=O)cc1)C(=O)c1cccc(-n2cccc2)c1	.	.	.	.	.	.
CCN(C(=O)CSc1nnc(C)c(=O)[nH]1)c1cccc2ccccc12	.	.	.	.	/	.
Cc1c(NC(=O)c2nn(C(C)C)c(=O)c3ccccc23)c(=O)n(-c2ccccc2)n1C	.	.	/	.	/	/
SMILES	MPTP inh	CRFR2-BP antag	NR3A LBD binder	CRFBP-R2 agonist	TMEM16A inh	ANO1 activ
O=C(Nc1ccc(-c2cn3ccccc3n2)cc1)c1ccco1	.	.	24	.	.	.
CCCCNC(=O)Nc1ccccc1C(=O)Nc1ccc(OC)cc1	.	.	10.7	.	.	.
COc1ccc(-c2cc(C3CCN(c4cc(Cl)nc(N)n4)CC3)[nH]n2)cc1	.	.	.	.	.	.
N#C/C(=C\c1ccccn1)c1nc2ccccc2s1	.	.	.	81.7	.	.
CCC(=O)Nc1nnc(SCC(=O)c2ccc3c(c2)Cc2ccccc2-3)s1	.	.	11.3	.	.	.
Cc1ccc(C(=O)Nn2c(N)c(S(=O)(=O)c3ccc(C)cc3)c3nc4ccccc4nc32)cc1	.	.	.	.	.	.
N#Cc1ccc(CC(=O)c2ccccc2)[nH]c1=O	.	.	.	58.3	/	.
Cc1ccc2nc(/C(C#N)=C/c3ccc(-c4cccc([N+](=O)[O-])c4)o3)[nH]c2c1	.	.	13	.	.	.
NC(=S)N/N=C/c1cccc(O)c1O	.	.	.	.	.	.
O=[N+]([O-])c1ccc(CSc2nc3ccccc3o2)cc1	.	.	.	.	.	.
CN1N=C2c3ccccc3CCCC2C1c1ccc(F)cc1 (stereo not drawn)	.	.	.	.	.	.
CCc1ccc2c(c1)[C@]1(C(=O)N2)[C@@H]2C(=O)N(Cc3ccccc3)C(=O)[C@@H]2[C@@H]2CCCN21	.	.	.	.	.	.
CNC(=O)c1ccc(NC(=O)/C=C/c2cccc(F)c2)cc1	.	.	14.0	.	.	.
O=C(/C=C\Nc1ccc2c(c1)OCO2)c1cccs1	.	.	.	.	.	.
COc1cccc(-c2cc(=O)c3cc(NC(=O)c4ccc(Cl)cc4)ccc3[nH]2)c1	.	.	.	.	.	.
CCN(CC)S(=O)(=O)c1cccc(C(=O)Nc2ccc3c(c2)OCO3)c1	.	55	.	.	.	.
COc1ccc(/C(C)=N/Nc2nc3ccccc3n3cnnc23)cc1OC	/	.	.	.	.	/
COC(=O)c1c(-c2ccccc2)csc1N	.	.	.	.	.	.
COc1ccccc1C(=O)Nc1nnc([C@@H]2C[C@H](O)[C@@H](CO)O2)s1	.	/	/	/	/	/
Cn1c2ccccc2c2cnn(CC(=O)N3CCCCC3)c(=O)c21	.	.	.	.	.	.
CCOc1ccc(C2NCCc3cc(OC)c(OC)cc32)cc1OC (stereo not drawn)	.	.	.	.	.	.
COc1cc(/C=C2\C(=O)N(c3ccc(NC(C)=O)cc3)N=C2c2ccccc2)ccc1O	.	68	.	.	.	.
Cc1cccc2c(C(=O)N3CCN(C(=O)c4ccco4)CC3)cc(-c3cccc(Br)c3)nc12	.	.	.	.	100	.
CN1CC(=O)N/C1=N\C(=O)Nc1ccc(O)cc1	.	.	.	.	.	.
COc1ccccc1N1CCN(C(=O)CSc2nc(C)c(C)c(=O)[nH]2)CC1	.	.	.	.	.	.
Cc1cccc(CSc2nc3c(c(-c4cccs4)c2C#N)CN(C)CC3)c1	.	.	.	.	.	.
COc1cc(C(=O)NC(C)c2ccc(S(N)(=O)=O)cc2)ccc1OCC(=O)N1CCOCC1 (stereo not drawn)	.	.	11	.	.	.
COc1ccc(C2=NOC(C(=O)N3CCN(C(=O)c4ccco4)CC3)C2)cc1OC (stereo not drawn)	.	.	39.4	.	.	.
COc1ccc(CCN2C(=O)CSC2c2ccc(OC)c(OC)c2)cc1OC (stereo not drawn)	.	.	.	.	.	.
